Source: PubChem BioAssay (National Center for Advancing Translational Sciences (NCATS))
ALDH1A1 block: ALDH1A1 (human) enzyme inhibition; P00352; Purified ALDH1A1, NADH fluorescence, propionaldehyde substrate; Potency, µM (doses to about 75.3 µM), hits mostly inhibitors; actives 7.3% (n = 220,000); AID 1030
HPGD block: inhibitors of human 15-hydroxyprostaglandin dehydrogenase (HPGD). P15428. Potency, µM, usual class: inhibitors. AID 894. purified HPGD, NADH fluorescence kinetic, PGE2 substrate. actives 4.3% (n = 150,000)
Target sequence (P15428 whole entry, looked up): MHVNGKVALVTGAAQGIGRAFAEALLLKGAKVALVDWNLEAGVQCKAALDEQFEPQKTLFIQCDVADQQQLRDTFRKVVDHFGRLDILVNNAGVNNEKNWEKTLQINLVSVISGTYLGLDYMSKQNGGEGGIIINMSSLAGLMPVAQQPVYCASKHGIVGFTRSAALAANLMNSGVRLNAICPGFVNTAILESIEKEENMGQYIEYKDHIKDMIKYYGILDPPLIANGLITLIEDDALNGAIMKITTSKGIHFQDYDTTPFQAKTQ
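20 nM HPGD preincubated 15 min at room temperature with compound in 50 mM Tris-HCl pH 8, 0.01% Tween 20. Started with 1 mM NAD+ and 30 uM prostaglandin E2; NADH fluorescence (360/450 nm) read 5 times over 30-s intervals, last minus first.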
PNC assembly inh: inhibitors of perinucleolar compartment assembly; PC3M PTB-GFP, PNC prevalence imaging, 16 h; hits give low values; activity change (PNC), negative = inhibition, % at 10 µM; actives 3.1% (n = 140,000); AID 2417;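 active = readout at or below -70, meaning at least 70% loss of cells showing the perinucleolar compartment, a nuclear body marking cancer cells; inconclusive = readout between -30 and a set limit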
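Read-out is percentage of cells bearing a perinucleolar compartment, from automated 20x imaging of fixed, Hoechst-stained PC3M PTB-GFP cells. Cells were seeded 4 h, then exposed 16 h to compound (23 nl of library stock) in duplicate plates.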
Each line names hits and unclear results; the compound was inactive in the other large screens. Sampled rows, rich in hits. Any-hit rate of the full collection: about 11%. Unless noted, calls come from the whole dose curve; as a rule, active = well fitted inhibition curve with a large enough effect (not every such curve was filed as active); inconclusive = small, poorly fitted or top-dose-only effect, or another doubt; inactive = no such curve, though single readings can be large or run the other way.

Oc1ccc(/C=N/n2cnn(Cc3ccccc3Cl)c2=S)c(O)c1	ALDH1A1 block 20µM, HPGD block 20µM
C=CCn1cccc(C(=O)Nc2ccc(OCC)cc2)c1=O	none (no result: HPGD block, PNC assembly inh)
CC1CCCN(Cc2nc3c(c(=O)n(C)c(=O)n3C)n2CCc2ccccc2)C1 (centres undefined)	PNC assembly inh inconclusive
O=C(NCc1ccco1)C(c1cccs1)N(C(=O)Cc1cccs1)c1ccccc1 (centres undefined)	none
CC1(C)C=C(c2ccc(C=O)s2)CC(C)(C)N1C=O	ALDH1A1 block inconclusive
Nc1nc(SCC(=O)Nc2ccccc2)[nH]c(=O)c1-c1ccccc1	none
COc1ccc(-c2cc(N)n(S(=O)(=O)c3c(F)c(F)c(F)c(F)c3F)n2)cc1OC	ALDH1A1 block 31.6µM
CN(Cc1ccco1)C(=O)Cn1nc(-c2ccc(Cl)cc2)ccc1=O	none (no result: HPGD block, PNC assembly inh)
CC(C)CCN1CCc2nc(COc3ccccc3)c3c(c2C1)COC(C)C3 (centres undefined)	none (no result: HPGD block, PNC assembly inh)
COc1cccc(NC(=O)N(Cc2ccco2)C(C)c2cccs2)c1 (centres undefined)	none
O=C(/C=C/C=C/c1ccc2c(c1)OCO2)N1CCCCC1	ALDH1A1 block inconclusive, HPGD block 16µM (no result: PNC assembly inh)
COc1ccc(C2CC(c3ccccc3)=NN2C(=O)CN2N=NC3C(=O)N(c4cccc(F)c4)C(=O)C32)cc1 (centres undefined)	none
COCc1[nH]c(=S)[nH]c(=O)c1C	none (no result: HPGD block, PNC assembly inh)
COc1cc(/C=N/Nc2snc(SC)c2C#N)cc(OC)c1OC	ALDH1A1 block inconclusive, HPGD block inconclusive, PNC assembly inh -105
Cc1ccc(CC2CC(=O)N(Cc3ccco3)C2=O)cc1 (centres undefined)	ALDH1A1 block 18.9µM
N#CC1=C2SCN(Cc3ccccc3)CN2C(=O)CC1c1ccccc1F (centres undefined)	ALDH1A1 block 10µM, HPGD block 28µM
CC(C)(C)C(=O)Oc1cc(N)n(S(=O)(=O)c2ccc(F)cc2)n1	none
CNC(=O)CC1C(=O)N(C)C(=S)N1NC(=O)c1ccc(Cl)cc1 (centres undefined)	none
O=C(NCC1CCCN(Cc2ccccc2F)C1)c1cccc(C(F)(F)F)c1 (centres undefined)	none (no result: HPGD block, PNC assembly inh)
CCCN=C1NC(=O)C(CC(=O)NCCc2ccccc2)S1 (centres undefined)	ALDH1A1 block 28.2µM (no result: HPGD block, PNC assembly inh)
O=C(CN1CCCC(O)C1)N1c2ccccc2Sc2ccc(C(F)(F)F)cc21 (centres undefined)	none (no result: HPGD block)
COc1ccc(/C=N/NC(=O)c2cccc([N+](=O)[O-])c2)cc1OS(=O)(=O)c1ccccc1	ALDH1A1 block inconclusive
Cc1ccc(CCNS(=O)(=O)c2ccc(C)cc2)cc1	ALDH1A1 block inconclusive, PNC assembly inh inconclusive
Cc1cc(C)n2nc(SCc3ncc(-c4ccccc4)o3)nc2n1	ALDH1A1 block inconclusive, HPGD block inconclusive
Cc1ccc(S(=O)(=O)N2CCN(C(=O)CSc3ncc(C(F)(F)F)cc3Cl)CC2)cc1	ALDH1A1 block 2.8µM
CN(C)c1ncc([N+](=O)[O-])cc1C(F)(F)F	ALDH1A1 block 14µM (no result: HPGD block, PNC assembly inh)
N#CCN1CCN(CCC(=O)Nc2ccc(OCc3ccccc3)cc2)CC1	PNC assembly inh inconclusive
COC(=O)CCSCC(=O)N1N=C(c2ccc(OC)cc2)CC1c1cccc(OC)c1OC (centres undefined)	none (no result: HPGD block, PNC assembly inh)
CCOC(=O)c1[nH]nc(-c2c(O)cc(C)cc2O)c1-c1csc(C)n1	none
NCCC[C@@H](CC(=O)N[C@@H]1CCNC[C@H]1C(=O)N[C@H](CC(=O)N[C@@H](CCC(=O)O)CC(=O)O)Cc1ccccc1)NC(=O)C[C@H](Cc1c[nH]c2ccccc12)NC(=O)[C@@H]1CNCC[C@H]1N	none (no result: PNC assembly inh)
COc1ccc(NC(=O)CSc2ccccc2)cc1S(=O)(=O)N1CCCCC1	PNC assembly inh -81
CC(=O)NCCNc1ncncc1-c1ccccc1C	none (no result: HPGD block, PNC assembly inh)
Cc1ccc(C)c(NCC(O)c2ccccc2)c1 (centres undefined)	none (no result: HPGD block, PNC assembly inh)
CCC/C(O)=C1\C(=O)CC(C)(C)CC1=Nc1ccc(OC)cc1OC	PNC assembly inh -139
Cc1cc(=O)oc(C)c1C(=O)NCc1ccccc1	none
Cn1c(Cc2cccc3ccccc23)nnc1SCc1ccc([N+](=O)[O-])cc1	none
O=C(Nc1nnc(SCc2cccc3ccccc23)s1)C1COc2ccccc2O1 (centres undefined)	HPGD block inconclusive
CC(C)c1ccc(NC(=O)c2ccc(NS(C)(=O)=O)cc2)cc1	none (no result: HPGD block, PNC assembly inh)
CC(C)Oc1cccc(C(=O)N2CCCC2)c1	none (no result: HPGD block, PNC assembly inh)
CCN(CC)S(=O)(=O)c1cccc(C(=O)N/N=C/c2ccc(OC)c(O)c2)c1	ALDH1A1 block 25µM
NS(=O)(=O)c1ccc(NC(=O)CSC2CCCCC2)cc1	none
CCOc1ccccc1NC(=O)C(OC(=O)c1ccc(CC)cc1)c1ccccc1 (centres undefined)	ALDH1A1 block inconclusive
CCc1ccc(/C=C\C(=O)N2CCc3ccccc3C2)cc1	HPGD block 11µM
CCO[C@H]1OC(C(=O)N2CCN(Cc3ccc4c(c3)OCO4)CC2)=C[C@@H](c2ccc(Br)cc2)[C@@H]1CCCO	none (no result: HPGD block, PNC assembly inh)
COC(=O)c1c(N2C(=O)[C@H]3[C@@H](C2=O)[C@]2(C(=O)Nc4c(C)cccc42)N2CCC[C@@H]32)sc(C)c1C	none
O=C(NN1C(=O)C2C3C=CC(C4CC34)C2C1=O)c1cccc(Cl)c1 (centres undefined)	PNC assembly inh inconclusive
O=c1cc(-c2ccccc2O)oc2cc(O)cc(O)c12	none (no result: PNC assembly inh)
Cc1nc2ccccc2n1/C(=N/S(=O)(=O)c1ccc(Br)cc1)c1ccccc1	PNC assembly inh -100
Cc1cccc(N2CCN(Cc3ccoc3)CC2)c1C	ALDH1A1 block 25µM, HPGD block 14µM
CCNc1ncc2nc(-c3cn(C)c4ccccc34)c(=O)n(C[C@H]3CCCO3)c2n1	none (no result: HPGD block, PNC assembly inh)
CCOC(=O)/C=C1\CC(=O)Nc2nonc2N1	HPGD block 32µM
CC1CCCC(NC(=O)C2CCN(S(=O)(=O)N3CCCCCC3)CC2)C1C (centres undefined)	ALDH1A1 block inconclusive
CC(=O)Oc1ccc2c(c1)Oc1cc(OC(C)=O)ccc1C21OC(=O)c2ccccc21	ALDH1A1 block inconclusive, PNC assembly inh -100.0
CC(=O)Nc1sc2c(c1C#N)CCCC2	none
C=C(C)C(=O)NNc1ccccc1	ALDH1A1 block 22µM (no result: HPGD block, PNC assembly inh)
CCOC(=O)c1ccccc1NC(=O)c1cccnc1	PNC assembly inh inconclusive
CC(=O)Nc1ccc(C(=O)Nc2cccc(-c3cnc4ccccc4n3)c2)cc1	none (no result: HPGD block, PNC assembly inh)
Cc1cc(NC(=O)c2cc(C(C)C)on2)no1	none
COc1ccc(S(=O)(=O)NCc2c(-c3ccccc3)noc2C)c(OC)c1	ALDH1A1 block 2.5µM (no result: HPGD block, PNC assembly inh)
Cc1cc(C)c(S(=O)(=O)Nc2ccccc2C(=O)OCC(=O)NCc2ccccc2)c(C)c1	none (no result: HPGD block, PNC assembly inh)
N#CC1=C(SCC(=O)NC2CCCCC2)NC(=O)CC1c1ccco1 (centres undefined)	ALDH1A1 block 11µM
CCOC(=O)C1=C(N)N(c2cc(S(=O)(=O)N3CCOCC3)ccc2Cl)C(=O)C1	ALDH1A1 block 14.1µM (no result: HPGD block, PNC assembly inh)
COc1ccccc1N1C(=O)N(C(C)=O)C2C1Nc1ccccc1N2C (centres undefined)	ALDH1A1 block 1.8µM
COc1ccc(COC(=O)N/N=C2/C[C@@H](O)[C@@H](O)[C@@H]3[C@@H]4C(=O)N(C(C)(C)C)C(=O)[C@H]4CC[C@H]23)cc1	none (no result: HPGD block, PNC assembly inh)
COC(=O)C(NNc1ccccc1)(NC(=O)c1cccc(F)c1)C(F)(F)F (centres undefined)	none
Cc1cc(C)[n+](C)n1CC(O)Cn1c2ccccc2c2ccccc21 (centres undefined)	none (no result: HPGD block, PNC assembly inh)
CC1(C)CCC2=C(O1)c1ccccc1C(=O)C2=O	ALDH1A1 block inconclusive (no result: PNC assembly inh)
CCCN1Cc2cccc(C(=O)NCc3ccc(C)cc3)c2C1=O	none (no result: HPGD block, PNC assembly inh)
Cc1cnc(CNc2ncncc2-c2ccccc2CN(C)C)cn1	none (no result: PNC assembly inh)
COc1ccc(C(=O)CCN2CCc3cc(OC)c(OC)cc3C2)cc1	ALDH1A1 block 0.224µM (no result: HPGD block, PNC assembly inh)
COc1ccc(C2/C(=C(/O)c3ccccc3)C(=O)C(=O)N2CO)cc1 (centres undefined)	ALDH1A1 block inconclusive
N=C(N)c1ccc(O)cc1	none (no result: HPGD block, PNC assembly inh)
Cc1cc(OCc2cn3cccnc3n2)ccc1Cl	HPGD block inconclusive
